The nature of experiment [1]: qHTS for differential inhibitors of proliferation of Plasmodium falciparum line 7G8 (AID 1815).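 Also: parasite growth measured after three days of incubation.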 Also: potency is read from the fitted curve at half-maximal effect. On the technique in general: In qHTS, concentration-response curves come from the screen itself.
Experiment [2] in a line: qHTS for differential inhibitors of proliferation of Plasmodium falciparum line GB4 (AID 1816).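 Also: parasite growth measured after 72 h incubation.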 Also: potency is read from the fitted curve at half-maximal effect. The note with it: Potency: Plasmodium falciparum GB4 proliferation inhibition.
Experiment [3] is described as follows: qHTS for differential inhibitors of proliferation of Plasmodium falciparum line 3D7 (AID 1876). Also: potency is read from the fitted curve at half-maximal effect.
Experiment [4] in a line: qHTS for differential inhibitors of proliferation of Plasmodium falciparum line D10 (AID 1877).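 Also: parasites grown with compound for 72 h before DNA staining.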 Also: potency is read from the fitted curve at half-maximal effect.
A short description of experiment [5]: qHTS for differential inhibitors of proliferation of Plasmodium falciparum line W2 (AID 1883).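 Also: parasites grown with compound for 72 h before lysis and staining.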 Also: potency is read from the fitted curve at half-maximal effect. To be noted: Potency: Plasmodium falciparum W2 proliferation inhibition.
A short description of experiment [6]: qHTS for differential inhibitors of proliferation of Plasmodium falciparum line HB3 (AID 1886).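 Also: parasites grown with compound for 72 h before SYBR Green readout.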 Also: potency is read from the fitted curve at half-maximal effect. The note with it: Potency: Plasmodium falciparum HB3 proliferation inhibition.
Experiment [7] deals with Ferritin light chain (Equus caballus) (UniProt P02791). Description: qHTS Validation Assay for Identification of Novel General Anesthetics (AID 2323). Also: series mostly up to about 77 µM. The method in brief:
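Normalized fluorescence response, scaled between free 1-AMA and 1-AMA/apoferritin complex, fitted to a four-parameter Hill equation for concentration-effect values. Binding mix: 10 uM horse-spleen apoferritin, 50% saturated 1-AMA in PBS; read 380/535 nm after 10 min.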

The nature of experiment [8]: qHTS for differential inhibitors of proliferation of Plasmodium falciparum line Dd2 (AID 1882). Also: nearly all actives have a fitted effect of over 65% in size. Also: potency is read from the fitted curve at half-maximal effect. To be noted: Potency: Plasmodium falciparum Dd2 proliferation inhibition. The method in brief: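 SYBR Green I DNA fluorescence read-out, ex 485/em 535 nm. Signals were normalized to 0.29 uM artemisinin and DMSO wells, then corrected using vehicle-only plates flanking each stack. Parasite growth ran 72 h in erythrocytes before lysis.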

Experiment [9] can be described thus: qHTS Assay for Modulators of Human Peripheral Myelin Protein 22 (PMP22) Expression/Activity (AID 1967; active = well fitted curve in the direction sought with a large enough effect in the signal ratio; the % refers to the signal ratio). In short, it runs like this: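 Engineered MSC80 cells, Pmp22-promoter green and EF-alpha red luciferase reporters; 24h compound treatment at 37 °C. Concentration-response fits on green, red and ratio signals, each overlap-corrected, with %Activity normalized to untreated wells.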

Inconclusive results are not listed. Calls of active or inactive are those of the source. Unless noted, calls follow the shape of the dose curve; as a rule, active = well fitted curve in the direction sought with a large enough effect; inconclusive = small, poorly fitted or top-dose-only effect, or another doubt; inactive = no such curve, though single readings can be large; an effect the other way counts as inactive or inconclusive.

Sequence of Ferritin light chain (Equus caballus) (P02791 2-175 limits assumed): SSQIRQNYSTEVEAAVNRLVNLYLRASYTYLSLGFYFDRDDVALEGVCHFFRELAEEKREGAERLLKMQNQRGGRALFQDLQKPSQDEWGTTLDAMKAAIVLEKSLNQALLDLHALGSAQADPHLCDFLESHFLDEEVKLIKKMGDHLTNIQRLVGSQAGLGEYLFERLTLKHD

In the case of `O=C(c1ccc(OCCN2CCCCC2)cc1)c1c(-c2ccc(O)cc2)sc2cc(O)ccc12`, the Potency was 4.47 µM (active) in experiment [1]; 2 µM (active) in experiment [2]; 2.82 µM (active) in [3]; 3.16 µM (active) in experiment [4]; 3.16 µM (active) in experiment [5]; 3.16 µM (active) in [6].

Regarding `CN1CCC(=C2c3ccccc3CC(=O)c3sccc32)CC1`, the Potency in [1] is 10 µM (active); in experiment [2], 2.24 µM (active); in experiment [3] it was 3.55 µM (active); in experiment [4], 4.47 µM (active); in [5] it was 0.891 µM (active); in [6] it was 10 µM (active). The Potency entry in experiment [7] was “inactive”.

Consider `CC(CCc1ccc(O)cc1)NCCc1ccc(O)c(O)c1` (configuration not stated), for which the Potency in experiment [1] is 12.6 µM (active); in [2], 12.6 µM (active); in experiment [4], 14.1 µM (active); in experiment [5], 10 µM (active); in experiment [6], 12.6 µM (active). The Potency result in experiment [7] is “inactive”.

For the compound `O=C1N(c2ccccc2)c2ccccc2C1(Cc1ccncc1)Cc1ccncc1`, the Potency in experiment [1] is 8.91 µM (active); in [2] it was 12.6 µM (active); in [5], 10 µM (active); in [6] it was 11.2 µM (active). The Potency entry in experiment [8], in experiment [9] and in experiment [7] was “inactive” each time.

Regarding `Cc1cnc(C(=O)NCCc2ccc(S(=O)(=O)NC(=O)NC3CCCCC3)cc2)cn1`, the Potency result in experiment [1], in experiment [2], in [3], in experiment [4], in experiment [8] and in experiment [6] was “inactive” throughout.

For the compound `CNCCCC12CCC(c3ccccc31)c1ccccc12`, the Potency is 11.2 µM (active) in experiment [1]; 8.91 µM (active) in experiment [2]; 10 µM (active) in [3]; 11.2 µM (active) in [8]; 5.01 µM (active) in experiment [5]. Further, the Potency entry in experiment [7] is “inactive”.

Turning to `C[C@](N)(Cc1ccc(O)c(O)c1)C(=O)O`, the Potency entry in experiment [1], in experiment [3], in experiment [4], in [8], in experiment [6] and in [7] was “inactive” in each case.

Turning to `Nc1ccn([C@H]2CC[C@@H](CO)O2)c(=O)n1`, the Potency entry in experiment [1], in experiment [2], in experiment [3], in experiment [4], in [8] and in [5] was “inactive” in each case. Moreover, the Potency entry in experiment [6] and in experiment [7] was “inactive” in each case.

As to `NCCCCCC(=O)O`, the Potency result in experiment [1], in experiment [2], in [3], in experiment [4], in experiment [8] and in [5] was “inactive” each time. The Potency result in experiment [6] and in experiment [7] was “inactive” each time.

In the case of `CN(C)CCC=C1c2ccccc2C=Cc2ccccc21`, the Potency in [1] is 5.01 µM (active); in [2], 11.2 µM (active); in experiment [3], 11.2 µM (active); in experiment [5] it was 5.01 µM (active); in experiment [6], 12.6 µM (active). In addition, in experiment [7], the Potency result is “inactive”.

On to `CC[N+](CC)(CC)CCOc1cccc(OCC[N+](CC)(CC)CC)c1OCC[N+](CC)(CC)CC`, for which the Potency result in experiment [1], in [2], in [3], in [4], in experiment [8] and in [5] was “inactive” in each case. In addition, the Potency entry in [6] and in [7] was “inactive” each time.

Regarding `CN1CCN2c3ccccc3Cc3ccccc3C2C1` (configuration not stated), the Potency in experiment [1] is 10 µM (active); in [2], 12.6 µM (active); in [8] it was 7.08 µM (active); in experiment [5], 5.62 µM (active); in experiment [6], 12.6 µM (active). For the same compound, in experiment [7], the Potency result is “inactive”.

With `CCOC(=O)Nc1ccc(NCc2ccc(F)cc2)nc1N`, the Potency in experiment [1] was 2.82 µM (active); in experiment [2], 2.82 µM (active); in experiment [3], 3.55 µM (active); in experiment [4], 7.08 µM (active); in [8] it was 11.2 µM (active); in experiment [5], 2 µM (active). The Potency in experiment [6] is 2.82 µM (active). Also, in experiment [7], the Potency entry was “inactive”.

As to `Clc1ccc(C(c2ccccc2Cl)C(Cl)Cl)cc1` (configuration not stated), the Potency entry in experiment [1], in experiment [2], in experiment [3], in experiment [4], in experiment [8] and in experiment [6] was “inactive” in each case. Also, the Potency result in [7] was “inactive”.

With `O=C(c1ccc(F)cc1)C1CCN(CCn2c(=O)[nH]c3ccccc3c2=O)CC1`, the Potency was 3.16 µM (active) in experiment [1]; 5.62 µM (active) in experiment [2]; 7.08 µM (active) in [3]; 3.98 µM (active) in experiment [4]; 6.31 µM (active) in experiment [8]; 1.58 µM (active) in [5]. For the same compound, in [6], the Potency is 3.98 µM (active). Further, the Potency result in [7] is “inactive”.

In the case of `CS(=O)(=O)Nc1ccc([N+](=O)[O-])cc1Oc1ccccc1`, the Potency result in experiment [1], in [3], in [4], in [8], in experiment [6] and in experiment [7] was “inactive” throughout.

Regarding `CC12CC3CC(C)(C1)CC(N)(C3)C2`, the Potency in [1] is 11.2 µM (active); in [2], 0.891 µM (active); in experiment [8], 5.62 µM (active); in experiment [5] it was 2.24 µM (active). For the same compound, the Potency result in [4] and in experiment [7] was “inactive” each time.

As for `CC(C)NCC(O)COc1ccc(CCOCC2CC2)cc1` (configuration not stated), the Potency in experiment [1] was 10 µM (active); in experiment [5], 7.08 µM (active). Also, the Potency result in experiment [3], in [4], in [8], in [6] and in experiment [7] was “inactive” each time.

The values above are taken from PubChem BioAssay (NCATS).
